Compound activity: PubChem BioAssay, National Center for Advancing Translational Sciences (NCATS)
An excerpt weighted towards active compounds, which were near 13% of everything screened.
Lassa entry inh – blocks Lassa virus binding to or entry into cells; Lassa virus pseudotype entry inhibition, cell reporter; Potency, µM (titrated, usually from 37.9 µM), without a hit: top-dose activity change, negative = inhibition, usual class: inhibitors; actives 1.2% (n = 300,000); AID 540256; calls by dose curve; tested in HEK293 cells; further: potency means the concentration at half of the fitted maximal effect; on the % scale 0 is the no-effect control and ±100 the full control effect; nearly all actives have a fitted effect of over 50% in size
HCV inh – blocks hepatitis C virus; Potency, µM (series often up to 41.8 µM), inactives show top-dose activity change, negative = inhibition, actives largely listed as inhibitors; Huh7.5.1 HCVcc-Cre infection, luciferase reporter, 44 h; AID 651820; actives 3.4% (n = 340,000); active means well fitted inhibition curve with a large enough effect; inconclusive means small, poorly fitted or top-dose-only effect, or another doubt; inactive means no such curve, though single readings can be large or run the other way; further: potency means the concentration at half of the fitted maximal effect; on the % scale 0 is the no-effect control and ±100 the full control effect
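Reporter virus HCVcc-Cre (~0.5 moi) infects cells exposed to compound; seeding density 1,000 cells/well with 4 h settling beforehand. Luminescence, 15 sec read, taken 44 h post-infection following a 15 min RT substrate incubation.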
Shiga toxin inh – inhibitors of Shiga toxin in Vero cells | actives 9.2% (n = 290,000) | AID 2315 | inhibition, % at 38.7 µM | Vero cells, Shiga toxin protein synthesis inhibition reporter; in the data active means inhibition mostly above about 28%, no sharp cut-off; inactive means mostly below about 43%; further: 0% is about no effect
FMDV inh – antivirals against foot and mouth disease virus; FMDV antiviral cell-based qHTS; Potency, µM (top dose mostly 57.9 µM), without a hit: at the top dose activity change, negative = inhibition, most hits filed as inhibitors; actives 1.2% (n = 410,000); AID 1159524; calls by dose curve; tested in HEK293T cells; further: read-out not given here; potency means the concentration at half of the fitted maximal effect; on the % scale 0 is the no-effect control and ±100 the full control effect; nearly all actives have a fitted effect of over 45% in size
MARV entry inh – blocks Marburg virus binding to or entry into cells. Marburg virus pseudotyped entry inhibition, cell reporter. Potency, µM (highest dose often 37.8 µM), without a hit: at the highest dose activity change, negative = inhibition, most hits filed as inhibitors. actives 1.8% (n = 300,000). AID 540276; calls by dose curve; tested in HEK293 cells; further: potency means the concentration at half of the fitted maximal effect; on the % scale 0 is the no-effect control and ±100 the full control effect
CHX counter – affects cycloheximide protein synthesis inhibition readout, counter-screen | AID 2314 | cell reporter, cycloheximide protein synthesis inhibition counterscreen | max response, % | actives 12% (n = 300,000); in the data active means max response mostly above about 13%, no sharp cut-off; inactive means mostly below about 14%; further: read at 38.3 µM for the half of the compounds with a filed dose; 0% is about no effect
Starred values were filed as active, the others as inactive; u = inconclusive; x = no result shown; + = active, no number; ! = not active in a repeat; [ ] = remark or other dose.

SMILES	Lassa entry inh	HCV inh	Shiga toxin inh	FMDV inh	MARV entry inh	CHX counter
CC(C)C(=O)N=c1sc2cccc(F)c2n1C	x	-9%	17	16%	x	10*
O=C(O)c1ccc(-c2nc(-c3ccccc3)c(-c3cccs3)[nH]2)cc1	12%[46.1 µM]	19%	-11	-14%	11%[46.1 µM]	-1
CCc1cc(C(=O)Cc2nc3ccccc3s2)c(O)cc1OCC(=O)O	17%	-1%	-2	14%	7%	-2
Cc1ccc(CSc2nnnn2C)cc1	12%	5%	40	26%	1%	2
COc1ccc2c(c1)CC/C(=C/c1ccco1)C2=O	u	-1%	120*	14%	u	56*
O=C(N/N=C/c1cn(-c2ccccc2)nc1-c1ccc(F)cc1)c1ccc2c(c1)OCO2	-18%	u	79*	-29%	u	18*
O=Cc1cn(Cc2ccccc2F)c2ccccc12	u	15%	1	-8%	u	2
COc1ccc(Nc2nc(-c3cccc(OC)c3O)nc3ccccc23)cc1	x	5.6µM*	50*	4%	x	33*
O=C(O)CCC/C=C\C[C@@H]1[C@@H](CC[C@@H](O)CCc2ccccc2)[C@H](O)C[C@@H]1O	x	x	-18	x	x	-3
COc1ccccc1CC(=O)Nc1cc(C)ccn1	x	6%	103*	75%	x	45*
CCc1sc(NC(=O)COC)nc1-c1ccccc1	16%	u	-6	4%	u	-1
O=C(NCc1csc(-c2cccs2)n1)C1CCC1	x	-7%	48*	79%	x	38*
C=CCn1c(CSc2nnc(-c3ccccc3)n2C)n[nH]c1=S	-3%	6%	2	-2%	2%[46.1 µM]	-6
Cc1c(-c2cccc(Cl)c2)nc2ccccc2c1C(=O)OC/C(O)=C(\C#N)c1nc2ccccc2[nH]1	4%	8.9µM*	31	-25%	u	-1
CCCCN1C[C@H](Cc2ccccc2)[C@@H](CC(=O)Nc2ccc(OC)cc2)C1=O	x	x	x	-10%	x	x
CCOC(=O)C1=CN(Cc2cccc(F)c2)S(=O)(=O)N(C)C1c1ccc2ccccc2c1 (configuration not stated)	x	11µM*	x	2%	x	x
Cc1ccccc1/C=C/c1nc2ccccc2c(=O)n1Cc1ccccc1	5%	15%	8	-22%	1%	-3
CC1CCCN(C(=O)c2cccc(S(=O)(=O)N3CCCc4ccccc43)c2)C1 (configuration not stated)	-16%[46.1 µM]	u	x	-15%	-19%	x
O=C(CNc1ccc(F)cc1)N/N=C/C1CC=CCC1 (configuration not stated)	-7%[46.1 µM]	-3%	-8	9%	2%[46.1 µM]	3
Cc1oc(=O)c(NC(=O)c2ccc(Cl)cc2)cc1C(=O)c1ccccc1	23µM*	u	132*	u	u	65*
CCCc1cc(C(=O)NCc2cccs2)no1	x	14%	61	84%	-2%	35*
Cc1ccccc1OCCCC(=O)Nc1ccc2c(c1)OCO2	-8%	u	+	24%	13%	32*
COc1ccc(CNC(=O)c2ccc(NC(=O)C3CCCO3)cc2)cc1 (configuration not stated)	12%	22%	26*	37%	8%	9
CC(C)=CC(=O)OCC(=O)Nc1ccc(Cl)cc1	-12%[46.1 µM]	-7%	41*	-14%	u	24*
O=C(NC1CCCCCC1)c1cc2c(=O)n3ccccc3nc2s1	-1%	-7%	75*	59%	16%[46.1 µM]	29*
SMILES	Lassa entry inh	HCV inh	Shiga toxin inh	FMDV inh	MARV entry inh	CHX counter
N#C/C(=N\Nc1ccccc1)C(=N)N1CCCCCC1	x	1%	71*	102%	x	38*
O=C(/C=C/NNC(=O)c1ccccc1)c1ccc([N+](=O)[O-])cc1	x	3.5µM*	87*	-10%	u	38*
CC(C)NC(=O)c1cc2c(=O)n3ccccc3nc2s1	13%[46.1 µM]	13%	-2	17%	-3%[46.1 µM]	2
CCOC(=O)c1c(NC(=O)COc2ccc(OC)cc2)sc(C(=O)N(CC)CC)c1C	-22%[46.1 µM]	x	x	u	u	x
CCCCCCNc1ccc(C(=O)OCC)cc1	x	x	x	24%	x	x
CCOC(=O)N1CCN(C(=O)c2ccc3c(c2)sc2nc(-c4ccc(OC)cc4)cn23)CC1	-28%	14µM*!	51	-11%	u	25*
Cc1ccc(-n2c(C)c(C)c3c(NCCCO)ncnc32)cc1	u	u	120*	21%	u	45*
